# Source: the supplement of paper PMC8728848
# The sample as a whole holds a higher share of the strongest signals than the screen did.
# B1: Clec49 (Caenorhabditis elegans) (protein)
# chain: MTRLTLLLFGLLGAATAQTCNTGGIYNEQFNRCYQYFTAPAQFSFAEQQCNLLGGHLASVQNGQENALLQSNAANSFKRSNYSDYWIGATDLETSGTWKWTDPSVTFDYSNWQLGEPQSGSDCAIQDKGDGTWSAIGCTSYRPYVCVTPVIMTATCPPITTPIPTTCPTPAPCPIKQCVPSCDQGWTYFSPTDFCYRVYHGEKFNDAEASCVLLGGHLASIHSLTENTFVNNIASCGIKEGKYEHLAWIGMRKVGQDWVWTDGTPSDYFNWAPKQPDNPKKELCVQTAPDLSHDKWYENWNNLECNEVMRAYICKKASIHN
# Tests used:
# Assay in all cases: glycan array binding signal (z-score within array); higher = stronger binding
# Conditions in all cases: glycan notation: IUPAC condensed, linker removed
# [1] = molecular target: Fuc(a1-2)Gal(b1-4)[Fuc(a1-3)]GlcNAc(b1-2)[Fuc(a1-2)Gal(b1-4)[Fuc(a1-3)]GlcNAc(b1-4)]Man(a1-3)[Fuc(a1-2)Gal(b1-4)[Fuc(a1-3)]GlcNAc(b1-2)Man(a1-6)]Man(b1-4)GlcNAc(b1-4)GlcNAc
# Summary of the method: (§1)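 Arrays were curated from the Consortium for Functional Glycomics database, 3228 in total, and kept only where the protein sequence was available. Binding is expressed as a within-array Z-score. This score was averaged across arrays of the same protein sequence at different concentrations or buffers and across linkers, and negative values can be read as non-binding.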
# [2] = molecular target: Fuc(a1-2)[Gal(a1-3)]Gal(b1-3)GalNAc(b1-3)Gal(a1-4)Gal(b1-4)Glc
# Summary of the method: as §1
# [3] = molecular target: Fuc(a1-2)[Gal(a1-3)]Gal(b1-3)GlcNAc(b1-2)Man(a1-3)[Fuc(a1-2)[Gal(a1-3)]Gal(b1-3)GlcNAc(b1-2)Man(a1-6)]Man(b1-4)GlcNAc(b1-4)GlcNAc
# Summary of the method: as §1
# [4] = molecular target: Fuc(a1-2)[Gal(a1-3)]Gal(b1-4)[Fuc(a1-3)]Glc
# Summary of the method: as §1
# [5] = molecular target: Fuc(a1-2)[GalNAc(a1-3)]Gal(b1-3)GlcNAc(b1-3)GalNAc
# Summary of the method: as §1
# [6] = molecular target: Fuc(a1-2)[GalNAc(a1-3)]Gal(b1-4)GlcNAc(b1-2)Man(a1-3)[Fuc(a1-2)[GalNAc(a1-3)]Gal(b1-4)GlcNAc(b1-2)Man(a1-6)]Man(b1-4)GlcNAc(b1-4)GlcNAc
# Summary of the method: as §1
# Fuc(a1-3)GlcNAc = molecular target: Fuc(a1-3)GlcNAc
# Summary of the method: as §1
# [7] = molecular target: Fuc(a1-3)[Gal(b1-4)]GlcNAc(b1-3)Gal(b1-4)[Fuc(a1-3)]GlcNAc
# Summary of the method: as §1
# [8] = molecular target: Fuc(a1-3)[Gal(b1-4)]GlcNAc6S
# Summary of the method: as §1
# [9] = molecular target: Gal(a1-3)Gal(b1-4)GlcNAc(b1-2)Man(a1-3)[Gal(a1-3)Gal(b1-4)GlcNAc(b1-2)Man(a1-6)]Man(b1-4)GlcNAc(b1-4)GlcNAc
# Summary of the method: as §1
# [10] = molecular target: Gal(a1-3)Gal(b1-4)[Fuc(a1-3)]GlcNAc
# Summary of the method: as §1
# [11] = molecular target: Gal(a1-3)Gal(b1-4)[Fuc(a1-3)]GlcNAc(b1-2)Man(a1-3)[Gal(a1-3)Gal(b1-4)[Fuc(a1-3)]GlcNAc(b1-2)Man(a1-6)]Man(b1-4)GlcNAc(b1-4)GlcNAc
# Summary of the method: as §1
# Gal(a1-4)Gal(b1-4)Glc = molecular target: Gal(a1-4)Gal(b1-4)Glc
# Summary of the method: as §1
# Gal(b1-3)GlcNAc = molecular target: Gal(b1-3)GlcNAc
# Summary of the method: as §1
# [12] = molecular target: Gal(b1-3)GlcNAc(b1-2)Man(a1-3)[GlcNAc(b1-4)][Gal(b1-3)GlcNAc(b1-2)Man(a1-6)]Man(b1-4)GlcNAc(b1-4)GlcNAc
# Summary of the method: as §1
# [13] = molecular target: Gal(b1-4)GlcNAc(b1-3)Gal(b1-4)GlcNAc(b1-2)Man(a1-3)[Gal(b1-4)GlcNAc(b1-3)Gal(b1-4)GlcNAc(b1-2)Man(a1-6)]Man(b1-4)GlcNAc(b1-4)GlcNAc
# Summary of the method: as §1
# [14] = molecular target: Gal(b1-4)GlcNAc(b1-3)Gal(b1-4)GlcNAc(b1-3)Gal(b1-4)GlcNAc(b1-2)Man(a1-3)[Gal(b1-4)GlcNAc(b1-3)Gal(b1-4)GlcNAc(b1-3)Gal(b1-4)GlcNAc(b1-2)Man(a1-6)]Man(b1-4)GlcNAc(b1-4)GlcNAc
# Summary of the method: as §1
# [15] = molecular target: Gal(b1-4)GlcNAc(b1-3)Gal(b1-4)GlcNAc(b1-3)Gal(b1-4)GlcNAc(b1-3)Gal(b1-4)GlcNAc(b1-3)Gal(b1-4)GlcNAc(b1-2)Man(a1-3)[Gal(b1-4)GlcNAc(b1-3)Gal(b1-4)GlcNAc(b1-3)Gal(b1-4)GlcNAc(b1-3)Gal(b1-4)GlcNAc(b1-3)Gal(b1-4)GlcNAc(b1-2)Man(a1-6)]Man(b1-4)GlcNAc(b1-4)GlcNAc
# Summary of the method: as §1
# [16] = molecular target: Gal3S(b1-4)[Fuc(a1-3)]Glc6S
# Summary of the method: as §1
# [17] = molecular target: Gal3S(b1-4)[Fuc(a1-3)]GlcNAc
# Summary of the method: as §1
# Gal3S6S(b1-4)GlcNAc = molecular target: Gal3S6S(b1-4)GlcNAc
# Summary of the method: as §1
# Gal6S(b1-4)GlcNAc6S = molecular target: Gal6S(b1-4)GlcNAc6S
# Summary of the method: as §1
# GalNAc(b1-6)GalNAc = molecular target: GalNAc(b1-6)GalNAc
# Summary of the method: as §1
# [18] = molecular target: GlcNAc(a1-4)Gal(b1-4)GalNAc
# Summary of the method: as §1
# [19] = molecular target: GlcNAc(a1-4)Gal(b1-4)GlcNAc
# Summary of the method: as §1
# [20] = molecular target: GlcNAc(b1-2)Man(a1-3)[GlcNAc(b1-4)][GlcNAc(b1-2)Man(a1-6)]Man(b1-4)GlcNAc(b1-4)[Fuc(a1-6)]GlcNAc
# Summary of the method: as §1
# [21] = molecular target: GlcNAc(b1-3)Gal(b1-4)GlcNAc(b1-2)Man(a1-3)[GlcNAc(b1-3)Gal(b1-4)GlcNAc(b1-2)Man(a1-6)]Man(b1-4)GlcNAc(b1-4)[Fuc(a1-6)]GlcNAc
# Summary of the method: as §1
# [22] = molecular target: GlcNAc(b1-3)Gal(b1-4)GlcNAc(b1-3)Gal(b1-4)GlcNAc(b1-3)Gal(b1-4)GlcNAc(b1-2)Man(a1-3)[GlcNAc(b1-3)Gal(b1-4)GlcNAc(b1-3)Gal(b1-4)GlcNAc(b1-3)Gal(b1-4)GlcNAc(b1-2)Man(a1-6)]Man(b1-4)GlcNAc(b1-4)[Fuc(a1-6)]GlcNAc
# Summary of the method: as §1
# [23] = molecular target: GlcNAc(b1-3)Gal(b1-4)GlcNAc(b1-3)Gal(b1-4)GlcNAc(b1-3)Gal(b1-4)GlcNAc(b1-2)[GlcNAc(b1-3)Gal(b1-4)GlcNAc(b1-3)Gal(b1-4)GlcNAc(b1-3)Gal(b1-4)GlcNAc(b1-6)]Man(a1-6)[GlcNAc(b1-3)Gal(b1-4)GlcNAc(b1-3)Gal(b1-4)GlcNAc(b1-3)Gal(b1-4)GlcNAc(b1-2)Man(a1-3)]Man(b1-4)GlcNAc(b1-4)[Fuc(a1-6)]GlcNAc
# Summary of the method: as §1
# [24] = molecular target: Neu5Ac(a2-3)Gal(b1-3)GalNAc(b1-4)[Neu5Ac(a2-3)]Gal(b1-4)Glc
# Summary of the method: as §1
# [25] = molecular target: Neu5Ac(a2-3)Gal(b1-3)GalNAc(b1-4)[Neu5Ac(a2-8)Neu5Ac(a2-3)]Gal(b1-4)Glc
# Summary of the method: as §1
# [26] = molecular target: Neu5Ac(a2-3)Gal(b1-3)GlcNAc(b1-2)[Neu5Ac(a2-3)Gal(b1-3)GlcNAc(b1-4)]Man(a1-6)[Neu5Ac(a2-3)Gal(b1-3)GlcNAc(b1-2)Man(a1-3)]Man(b1-4)GlcNAc(b1-4)GlcNAc
# Summary of the method: as §1
# [27] = molecular target: Neu5Ac(a2-3)Gal(b1-4)GlcNAc(b1-3)Gal(b1-4)GlcNAc(b1-2)Man(a1-3)[Neu5Ac(a2-3)Gal(b1-4)GlcNAc(b1-3)Gal(b1-4)GlcNAc(b1-2)Man(a1-6)]Man(b1-4)GlcNAc(b1-4)GlcNAc
# Summary of the method: as §1
# [28] = molecular target: Neu5Ac(a2-3)Gal(b1-4)GlcNAc(b1-3)Gal(b1-4)GlcNAc(b1-3)Gal(b1-4)GlcNAc(b1-2)Man(a1-3)[Neu5Ac(a2-3)Gal(b1-4)GlcNAc(b1-3)Gal(b1-4)GlcNAc(b1-3)Gal(b1-4)GlcNAc(b1-2)Man(a1-6)]GalNAc
# Summary of the method: as §1
# [29] = molecular target: Neu5Ac(a2-3)Gal(b1-4)[Fuc(a1-3)]GlcNAc(b1-3)GalNAc
# Summary of the method: as §1
# [30] = molecular target: Neu5Ac(a2-3)[GalNAc(b1-4)]Gal(b1-4)Glc
# Summary of the method: as §1
# [31] = molecular target: Neu5Ac(a2-6)Gal(b1-4)GlcNAc(b1-2)[Neu5Ac(a2-6)Gal(b1-4)GlcNAc(b1-6)]Man(a1-6)[Neu5Ac(a2-6)Gal(b1-4)GlcNAc(b1-2)Man(a1-3)][GlcNAc(b1-4)]Man(b1-4)GlcNAc(b1-4)GlcNAc
# Summary of the method: as §1
# [32] = molecular target: Neu5Ac(a2-6)Gal(b1-4)GlcNAc(b1-3)Gal(b1-4)GlcNAc
# Summary of the method: as §1
# [33] = molecular target: Neu5Ac(a2-6)Gal(b1-4)GlcNAc(b1-3)Gal(b1-4)GlcNAc(b1-3)Gal(b1-4)GlcNAc(b1-2)Man(a1-3)[Neu5Ac(a2-6)Gal(b1-4)GlcNAc(b1-3)Gal(b1-4)GlcNAc(b1-3)Gal(b1-4)GlcNAc(b1-2)Man(a1-6)]GalNAc
# Summary of the method: as §1
# [34] = molecular target: Neu5Ac(a2-6)Gal(b1-4)GlcNAc(b1-3)Gal(b1-4)GlcNAc(b1-3)[Neu5Ac(a2-6)Gal(b1-4)GlcNAc(b1-3)Gal(b1-4)GlcNAc(b1-6)]GalNAc
# Summary of the method: as §1
# [35] = molecular target: Neu5Ac(a2-6)Gal(b1-4)GlcNAc(b1-3)Gal(b1-4)[Fuc(a1-3)]GlcNAc(b1-3)Gal(b1-4)[Fuc(a1-3)]GlcNAc
# Summary of the method: as §1
# [36] = molecular target: Neu5Ac(a2-8)Neu5Ac(a2-3)Gal(b1-4)Glc
# Summary of the method: as §1
# [37] = molecular target: Neu5Ac(a2-8)Neu5Ac(a2-3)[GalNAc(b1-4)]Gal(b1-4)Glc
# Summary of the method: as §1
binder,measurement,setting,value
B1,glycan array binding signal (z-score),[1],6.67
same,glycan array binding signal (z-score),[2],0.061
same,glycan array binding signal (z-score),[3],2.31
same,glycan array binding signal (z-score),[4],-0.454
same,glycan array binding signal (z-score),[5],4.18
same,glycan array binding signal (z-score),[6],0.062
same,glycan array binding signal (z-score),Fuc(a1-3)GlcNAc,-0.399
same,glycan array binding signal (z-score),[7],0.226
same,glycan array binding signal (z-score),[8],-0.462
same,glycan array binding signal (z-score),[9],0.541
same,glycan array binding signal (z-score),[10],0.246
same,glycan array binding signal (z-score),[11],2.45
same,glycan array binding signal (z-score),Gal(a1-4)Gal(b1-4)Glc,-0.394
same,glycan array binding signal (z-score),Gal(b1-3)GlcNAc,-0.244
same,glycan array binding signal (z-score),[12],3.15
same,glycan array binding signal (z-score),[13],2.54
same,glycan array binding signal (z-score),[14],2.57
same,glycan array binding signal (z-score),[15],0.133
same,glycan array binding signal (z-score),[16],-0.488
same,glycan array binding signal (z-score),[17],-0.647
same,glycan array binding signal (z-score),Gal3S6S(b1-4)GlcNAc,-0.612
same,glycan array binding signal (z-score),Gal6S(b1-4)GlcNAc6S,0.322
same,glycan array binding signal (z-score),GalNAc(b1-6)GalNAc,-0.155
same,glycan array binding signal (z-score),[18],-0.484
same,glycan array binding signal (z-score),[19],-0.068
same,glycan array binding signal (z-score),[20],0.223
same,glycan array binding signal (z-score),[21],0.489
same,glycan array binding signal (z-score),[22],-0.119
same,glycan array binding signal (z-score),[23],0.571
same,glycan array binding signal (z-score),[24],1.48
same,glycan array binding signal (z-score),[25],-0.511
same,glycan array binding signal (z-score),[26],3.69
same,glycan array binding signal (z-score),[27],2.19
same,glycan array binding signal (z-score),[28],5.23
same,glycan array binding signal (z-score),[29],14.5
same,glycan array binding signal (z-score),[30],-0.075
same,glycan array binding signal (z-score),[31],0.372
same,glycan array binding signal (z-score),[32],-0.634
same,glycan array binding signal (z-score),[33],0.32
same,glycan array binding signal (z-score),[34],2.58
same,glycan array binding signal (z-score),[35],0.181
same,glycan array binding signal (z-score),[36],-0.326
same,glycan array binding signal (z-score),[37],-0.424
